From PubChem BioAssay AID624417 (National Center for Advancing Translational Sciences (NCATS), 2012)
In all, about 410,000 compounds went through this assay and about 6,400 (1.6%) were called active. Where a call stands in place of a potency, no number is given. Another 20% or so got no clear call; they are omitted. The call rests on the fitted dose curve; in most records, active means well fitted inhibition curve with a large enough effect; inconclusive means small, poorly fitted or top-dose-only effect; inactive means no such curve, though single readings can be large or run the other way. Only a selection was taken, and actives are over-represented in it overall.
Further: nearly all actives have a fitted effect of over 55% in size.
Potency means the concentration at half of the fitted maximal effect.

The molecules below were run against Glucagon-like peptide 1 receptor (Homo sapiens) (UniProt P43220) (assay: qHTS of GLP-1 Receptor Inverse Agonists (Inhibition Mode)). Conditions: HEK293 GLP-1R CRE-luciferase, luminescence, 24 h, GLP-1R form is constitutively active; series mostly up to 38.3 µM.
Glucagon-like peptide 1 receptor (Homo sapiens), sequence (P43220 whole entry, looked up): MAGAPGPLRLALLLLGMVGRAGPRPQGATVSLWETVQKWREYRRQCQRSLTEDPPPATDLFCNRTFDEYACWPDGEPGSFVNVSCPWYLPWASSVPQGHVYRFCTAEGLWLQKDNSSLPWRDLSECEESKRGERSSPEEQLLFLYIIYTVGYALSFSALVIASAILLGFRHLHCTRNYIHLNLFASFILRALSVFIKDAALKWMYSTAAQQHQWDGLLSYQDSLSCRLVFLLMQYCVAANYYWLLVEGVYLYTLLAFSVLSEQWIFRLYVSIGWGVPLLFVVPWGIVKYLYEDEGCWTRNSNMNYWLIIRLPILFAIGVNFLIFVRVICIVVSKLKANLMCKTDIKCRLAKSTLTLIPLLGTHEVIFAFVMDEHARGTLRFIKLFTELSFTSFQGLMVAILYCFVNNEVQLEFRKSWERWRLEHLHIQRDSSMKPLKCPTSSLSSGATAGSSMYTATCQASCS
In short: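 Luminescence readout: a drop in cAMP-driven luciferase signal flags inverse agonism at a constitutively active GLP-1R stably expressed in HEK293. Compound exposure lasted 24 hr at 37 deg C, 5% CO2.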
With `O=C(c1ccccc1)N1CCN(c2cc(-c3ccccc3)nc3cc(-c4cccc(Cl)c4)nn23)CC1` the Potency was “inactive”.
With `CC1=C(C(=O)N(C)C)CC(CC(=O)NCCc2ccccn2)C(=O)N1CCC1=CCCCC1` (stereo not drawn) the Potency was “inactive”.
With `CC(OC(=O)c1ccc(NC(=O)CC#N)cc1)C(=O)Nc1ccc(S(=O)(=O)N2CCCC2)cc1` (stereo not drawn) the Potency was “inactive”.
In the case of `CCOC(=O)[C@]12CCCC=C1N(CCC1=CCCCC1)C(=O)[C@H](CC(=O)N1CCOCC1)C2`, the Potency is reported as “inactive”.
With `COc1ccc(-c2cn3cccnc3n2)cc1` the Potency was “inactive”.
With `O=C1c2ccccc2S(=O)(=O)N1Cc1c(F)cccc1Cl` the Potency was “inactive”.
With `CCC(=O)Nc1ccc(C(=O)N2CCN(C(=O)c3ccco3)CC2)cc1` the Potency was “inactive”.
With `O=C1NC[C@@H](CCCCN2CCN(CCc3ccc(O)cc3)C(=O)C2=O)N(CC2CCCCC2)C1=O` the Potency was “inactive”.
`O=[N+]([O-])c1ccc(N2CCN(S(=O)(=O)c3ccccc3)CC2)cc1N1CCc2ccccc2C1` was tested, and the Potency was “inactive”.
With `c1ccc2c(CCN3CCNC[C@H]3Cc3cccc4ccccc34)cccc2c1` the Potency was “inactive”.
In the case of `COc1ccc(NC(=O)CCCNC(=O)Cn2cnc3sc4c(c3c2=O)CCCC4)cc1OC`, the Potency is reported as “inactive”.
With `NS(=O)(=O)c1ccc(CCNc2nc(C(F)(F)F)nc3ccccc23)cc1` the Potency was “inactive”.
For `CC(=O)Nc1ccc(NC(=O)C2CCCN2S(=O)(=O)c2cccc(C(F)(F)F)c2)cc1` (stereo not drawn), the Potency was “inactive”.
For `O=S1(=O)CC(N2CCN(CCO)CC2)CN1C1CCCC1` (stereo not drawn), the Potency was “inactive”.
For `CC(C)(C)C(=O)c1c(N)[nH]c(C(=O)c2ccccc2)c1-c1ccc(F)cc1`, the Potency was “inactive”.
`Cc1ccc(-n2c(C)cc(C(=O)CSc3nnc4ccccn34)c2C)cc1` was tested, and the Potency was 8.91 µM (active).
In the case of `CN(C)C(CNC(=O)c1cccc(S(=O)(=O)Nc2ccc(Br)cc2)c1)c1ccco1` (stereo not drawn), the Potency is reported as 12.6 µM (active).
With `COc1ccc(C(=O)C(OP(=O)(OC)OC)c2ccccc2OC)cc1` (stereo not drawn) the Potency was “inactive”.
With `CC(=O)c1ccc(Nc2nc(C(N)c3ccccc3Cl)cs2)cc1` (stereo not drawn) the Potency was “inactive”.
With `COCCNC(=O)C1CCCN(Cc2ccccc2Cl)CC1` (stereo not drawn) the Potency was “inactive”.
In the case of `Cc1cc(N)n(-c2ccc(S(=O)(=O)N3CCCC3)cc2[N+](=O)[O-])n1`, the Potency is reported as “inactive”.
`CC(=O)Nc1ccc(NC(=O)c2cc3sccc3n2Cc2ccc(F)cc2)cc1` was tested, and the Potency was “inactive”.
For `Cc1ccc(S(=O)(=O)N[C@H](CO)C(C)C)cc1`, the Potency was “inactive”.
`CCN1CCCC1CNC(=O)c1ccc2c(c1)NC(=O)/C(=C\c1ccccc1F)S2` (stereo not drawn) was tested, and the Potency was 11.2 µM (active).
For `COc1ccc(NC(=O)C2COc3ccccc3O2)cc1` (stereo not drawn), the Potency was “inactive”.
For `Cc1ccccc1CNC(=O)c1ccc(NC(=O)N2CCCCc3ccccc32)cc1`, the Potency was “inactive”.
With `COc1ccc2sc(-c3ccc(S(C)(=O)=O)cc3)c(-c3ccc(C(N)=O)cc3)c2c1` the Potency was “inactive”.
With `O=C(Nc1ccccc1)Oc1cccc2cccnc12` the Potency was 3.98 µM (active).
`CC1(C(=O)NS(=O)(=O)Cc2cccc(Cl)c2)CCN1C(=O)Cc1ccc(Cl)cc1Cl` (stereo not drawn) was tested, and the Potency was “inactive”.
In the case of `CCCCN1C(=O)C(CC(=O)NC(c2ccccc2)c2ccccc2)CC(C(=O)N2CCOCC2)=C1C` (stereo not drawn), the Potency is reported as “inactive”.
For `Cc1ccccc1OCC(=O)Nc1ccc2c(c1)ncn2C`, the Potency was “inactive”.
In the case of `CC1(C(=O)Nc2ccc3c(c2)OCCO3)CCN1C(=O)Cc1cc(F)ccc1F` (stereo not drawn), the Potency is reported as “inactive”.
`O=C1[C@H]2[C@@H](c3ccc(F)cc3)N3C(=O)N(c4ccc(C(F)(F)F)cc4)C(=O)[C@@]3(Cc3ccccc3)[C@H]2C(=O)N1C1CCCCC1` was tested, and the Potency was 2.24 µM (active).
For `Cc1c(NC(=O)CSc2cccc3cccnc23)c(=O)n(-c2ccccc2)n1C`, the Potency was 5.62 µM (active).
`Cc1ccc(C(=O)NC(=S)NCCN2CCOCC2)cc1` was tested, and the Potency was “inactive”.
For `COc1cccc(NC(=O)CN2CCN(c3nc(-c4cccc(OC)c4)cs3)CC2)c1`, the Potency was 10 µM (active).
In the case of `Cc1ccc(-n2cc3ccc([N+](=O)[O-])cc3n2)cc1`, the Potency is reported as “inactive”.
In the case of `CCN(CC)CCN(C(=O)c1cccc([N+](=O)[O-])c1)c1nc2ccc(OC)cc2s1`, the Potency is reported as “inactive”.
For `O=S(=O)(c1cccc(C(F)(F)F)c1)N1c2ccccc2-n2cccc2C1c1cccnc1` (stereo not drawn), the Potency was 10 µM (active).
For `Cc1nc(Nc2ccc3c(c2)OCCO3)c2nnn(Cc3ccccc3Cl)c2n1`, the Potency was 3.55 µM (active).
`CC(Sc1ccc(S(=O)(=O)N2CCN(C)CC2)cn1)C(=O)NC1CCCC(C)C1C` (stereo not drawn) was tested, and the Potency was “inactive”.
`O=C(Cc1ccc(-c2ccccc2)cc1)NC(c1ccccc1)c1ccccc1` was tested, and the Potency was “inactive”.
`COc1c(Cl)cc(C(=O)Nc2ccc(Cl)cn2)cc1Cl` was tested, and the Potency was “inactive”.
For `COC(=O)CNC(=O)c1cc(-c2ccncc2)nc2ccccc12`, the Potency was “inactive”.
In the case of `Cc1nnsc1C(=O)NCc1c(F)cccc1Cl`, the Potency is reported as “inactive”.
`COc1cnn(-c2ccc([N+](=O)[O-])cc2)c(=O)c1Cl` was tested, and the Potency was “inactive”.
`CCC(C)Sc1nc2c(c(=O)[nH]c(=O)n2C)n1CC(O)COc1cccc2ccccc12` (stereo not drawn) was tested, and the Potency was “inactive”.
In the case of `CCCCCCCCN1C(=O)[C@H](CC(=O)NCC23CC4CC(CC(C4)C2)C3)C[C@@]2(C(=O)OC)CCCCC=C12`, the Potency is reported as “inactive”.
With `C[C@H]1CN([C@@H](C)CO)C(=O)CCCn2cc(nn2)CO[C@@H]1CN(C)S(=O)(=O)c1ccc(-c2ccccc2)cc1` the Potency was “inactive”.
For `O=C(Nc1nnc(-c2ccccc2F)s1)c1ccccc1F`, the Potency was “inactive”.
For `COc1ccc(-c2cn3ccc(C)cc3n2)cc1`, the Potency was 6.31 µM (active).
In the case of `COc1ccc2sc(-c3ccccc3OC)c(-c3ccc(OCCN4CCCC4)cc3)c2c1`, the Potency is reported as “inactive”.
In the case of `Cc1ccc(C(C)C)cc1OCCN1CCCC1`, the Potency is reported as “inactive”.
`COc1ccccc1CNC(=O)Cn1cc2c(n1)CCCC2` was tested, and the Potency was “inactive”.
In the case of `CCCCCCNC(=O)O[C@]12C[C@@H](C(=O)OC)[C@@H](C(=O)OC)C[C@@]1(O)CN(S(=O)(=O)c1ccc(C)cc1)C2`, the Potency is reported as “inactive”.
With `CC1=C(C(=O)Nc2cccc(C(=O)NCC(C)c3ccccc3)c2)SCCO1` (stereo not drawn) the Potency was “inactive”.
For `CCOC(=O)c1cc2cc(OC)ccc2n1C1CCN(C)CC1`, the Potency was “inactive”.
`CC(C)c1cc(C(=O)N/N=C/C(Br)=C/c2ccccc2)n[nH]1` was tested, and the Potency was 8.91 µM (active).
